# Data taken from the supplement of paper PMC13380429.
# Columns and labels:
# [1] = test system: Vero E6 infected with SARS-CoV-2; test: morphology score (similarity to uninfected cells); higher = more like uninfected cells; conditions: 24 h
# [2] = test system: Vero E6 infected with SARS-CoV-2; test: SARS-CoV-2 infection rate relative to infected DMSO; higher = more infection, active = 60 or less; conditions: 24 h
Structure (SMILES),morphology score [1],SARS-CoV-2 infection rate [2]
CC(=O)SC[C@@H](Cc1ccccc1)C(=O)NCC(=O)OCc1ccccc1 (racemic) [racecadotril] (10 µM),0.0461,110% (inactive)
C[C@H](CCC(=O)O)[C@H]1CC[C@H]2[C@@H]3C(=O)C[C@@H]4CC(=O)CC[C@]4(C)[C@H]3CC(=O)[C@]12C [dehydrocholate-acid] (10 µM),0.231,94.8% (inactive)
C[C@H](NC(=O)[C@@H](O)c1cc(F)cc(F)c1)C(=O)N[C@@H]1C(=O)N(C)c2ccccc2-c2ccccc21 (10 µM),0.165,101% (inactive)
Cc1c(N)c(=O)n(-c2ccccc2)n1C [ampyrone] (10 µM),-0.0355,113% (inactive)
Ic1cc(-c2ccccc2)ncn1 [4-iodo-6-phenylpyrimidine] (10 µM),0.254,81.5% (inactive)
COc1ccc(OC)c(C(O)C(C)N)c1 (stereo not given) [methoxamine] (10 µM),-0.12,108% (inactive)
C=C1/C(=C\C=C2/CCC[C@]3(C)[C@@H]([C@H](C)CCCC(C)(C)O)CC[C@@H]23)C[C@@H](O)C[C@@H]1O [calcitriol] (10 µM),0.098,108% (inactive)
Cc1cc(N2CCOCC2)cc2[nH]c(-c3c(NC[C@@H](O)c4cccc(Cl)c4)cc[nH]c3=O)nc12 (0.833333 µM),0.0224,110% (inactive)
COc1ccccc1N1CCN(CCN2C(=O)CC3(CCCC3)CC2=O)CC1 (10 µM),-0.291,116% (inactive)
O=C(c1c(F)ccc(NS(=O)(=O)N2CC[C@@H](F)C2)c1F)c1c[nH]c2ncc(-c3cnc(C4CC4)nc3)cc12 (10 µM),0.162,103% (inactive)
COc1ccc(CCCO[C@@H](Cn2ccnc2)c2ccc(OC)cc2)cc1 (0.833333 µM),0.00702,107% (inactive)
CC(=O)N1CCN(c2ccc(OC[C@@H]3CO[C@@](Cn4ccnc4)(c4ccc(Cl)cc4Cl)O3)cc2)CC1 (racemic) [ketoconazole] (10 µM),0.0784,108% (inactive)
O=C(O)/C=C/c1ccc(O)c(O)c1 [caffeic-acid] (10 µM),-0.0394,110% (inactive)
Cc1cc(CC(=O)O)n(C)c1C(=O)c1ccc(Cl)cc1 [zomepirac] (10 µM),0.117,104% (inactive)
CN(C)/N=N/c1[nH]cnc1C(N)=O [dacarbazine] (10 µM),0.135,87% (inactive)
Fc1ccc(Cn2c(NC3CCNCC3)nc3ccccc32)cc1 [tecastemizole] (10 µM),-0.00173,111% (inactive)
N#C/C(=C\c1ccc(O)c(O)c1)C(=O)OCCc1cccs1 (10 µM),-0.0101,108% (inactive)
O=C1O[C@H]([C@@H](O)CO)C([O-])=C1O.[Na+] [sodium-ascorbate] (10 µM),0.159,95.5% (inactive)
COc1ccccc1C1(O)CCN(CCCn2c3ccccc3c3ccccc32)CC1 (0.833333 µM),0.0278,97.5% (inactive)
C=C1/C(=C\C=C2/CCC[C@]3(C)[C@@H]([C@H](C)OCCC(C)(C)O)CC[C@@H]23)C[C@@H](O)C[C@@H]1O [maxacalcitol] (10 µM),-0.0664,122% (inactive)

Structure (SMILES),morphology score [1],SARS-CoV-2 infection rate [2]
CCCCCCCCNC(=O)/C(C#N)=C/c1cn(CCCN(C)C)c2ccccc12 [dynole-34-2] (10 µM),0.659,35.5% (active)
CC(=O)N(C)c1cc(-c2ccnc3c(C(=O)c4cccs4)cnn23)ccc1F [lorediplon] (10 µM),-0.126,112% (inactive)
CCC1=C[C@@H]2CN3CCc4c([nH]c5ccccc45)[C@@](C(=O)OC)(C2)[C@@H]13 [catharanthine] (10 µM),0.119,110% (inactive)
NS(=O)(=O)c1cc2c(cc1Cl)N=CNS2(=O)=O [chlorothiazide] (10 µM),-0.179,106% (inactive)
CC(C)(C)NC(=O)[C@@H]1CN(Cc2cccnc2)CCN1C[C@@H](O)C[C@@H](Cc1ccccc1)C(=O)N[C@H]1c2ccccc2C[C@H]1O [indinavir] (10 µM),0.0426,110% (inactive)
CNc1cc2c(Nc3cccc(Br)c3)ncnc2cn1 (10 µM),-0.276,112% (inactive)
Cc1c(C(=O)NN2CCCCC2)nn(-c2ccc(Cl)cc2Cl)c1-c1ccc(Cl)cc1 [rimonabant] (10 µM),0.17,110% (inactive)
C[C@@H](CN1CCC(n2c(=O)[nH]c3cc(Cl)ccc32)CC1)NC(=O)c1ccc2ccccc2c1 (10 µM),0.46,87% (inactive)
CCCCNc1ncc(-c2ccc(CN3CCOCC3)cn2)c(N[C@H]2CC[C@H](O)CC2)n1 (10 µM),0.102,113% (inactive)
COc1cc(OC)cc(-c2ccc3c(-c4ccc(F)cc4)n[nH]c3n2)c1 (10 µM),0.102,106% (inactive)
CN1C(=O)c2c(nn(Cc3ccc(-c4cccc(F)n4)cc3)c2Nc2ccccc2)N2C1=N[C@@H]1CCC[C@@H]12 (10 µM),0.38,105% (inactive)
CC[C@H](C)[C@@H]1NC(=O)[C@H](Cc2ccc(OC)cc2)NC(=O)CCCSC[C@@H](C(=O)N2CCC[C@H]2C(=O)N[C@@H](CC(C)C)C(=O)NCC(N)=O)NC(=O)[C@H](CC(N)=O)NC(=O)[C@H](CCC(N)=O)NC1=O [carbetocin] (10 µM),0.123,118% (inactive)
COc1ccccc1OCCNCC(O)COc1cccc2[nH]c3ccccc3c12 (stereo not given) [carvedilol] (10 µM),0.134,97.5% (inactive)
Nc1nc(OCC2CCCCC2)c2nc[nH]c2n1 (10 µM),0.0911,90.5% (inactive)
Cc1ncc([N+](=O)[O-])n1CC(C)O (stereo not given) [secnidazole] (10 µM),0.17,99% (inactive)
O=C(O)C[C@H](O)C(=O)O [malic-acid] (10 µM),-0.0659,104% (inactive)
c1cnc2cc3c(cc2n1)[C@@H]1CNC[C@H]3C1 [varenicline] (10 µM),-0.0409,101% (inactive)
CCO[C@@H]1OC(=O)C[C@@H]1NC(=O)[C@@H]1CCCN1C(=O)[C@@H](NC(=O)c1ccc(N)c(Cl)c1)C(C)(C)C (10 µM),0.0386,116% (inactive)
C=CCNc1ncnc2ccc(Br)cc12 (10 µM),0.19,101% (inactive)
C[C@H](CCC(=O)O)[C@H]1CC[C@H]2[C@@H]3[C@@H](O)C[C@@H]4C[C@H](O)CC[C@]4(C)[C@H]3CC[C@]12C [ursodiol] (10 µM),-0.0233,106% (inactive)

Structure (SMILES),morphology score [1],SARS-CoV-2 infection rate [2]
CCCCC/C=C\C/C=C\C/C=C\CCCCC(=O)O [gamma-linolenic-acid] (10 µM),0.0589,102% (inactive)
C[C@@H](O[C@H]1OCCN(Cc2nn(P(=O)(O)O)c(=O)[nH]2)[C@H]1c1ccc(F)cc1)c1cc(C(F)(F)F)cc(C(F)(F)F)c1 [fosaprepitant-dimeglumine] (10 µM),0.0215,112% (inactive)
CC(C)(C)c1cc(C=C(C#N)C#N)cc(C(C)(C)C)c1O [tyrphostin-A9] (0.833333 µM),0.116,80.5% (inactive)
O=C(O)c1nc(=O)[nH]c(=O)[nH]1 [oxonic-acid] (10 µM),-0.0587,115% (inactive)
CC[C@@H]1C(=O)N(C)c2cnc(Nc3ccc(C(=O)NC4CCN(C)CC4)cc3OC)nc2N1C1CCCC1 (10 µM),-0.305,104% (inactive)
O=C1CCC[C@@H]2[C@H]3CCCN4CCC[C@@H](CN12)[C@@H]34 [matrine] (10 µM),0.0694,112% (inactive)
CC1(C)S[C@@H]2[C@H](NC(=O)COc3ccccc3)C(=O)N2[C@H]1C(=O)O [penicillin-v-potassium] (10 µM),-0.0155,116% (inactive)
O=C([O-])c1ccccn1.O=C([O-])c1ccccn1.O=C([O-])c1ccccn1.[Cr+3] [chromium-picolinate] (10 µM),-0.0147,112% (inactive)
CC(C)(C)NC[C@H](O)c1ccc(O)cc1Cl [meluadrine] (10 µM),0.0145,94% (inactive)
Cc1cccc(/C=C/c2ccccc2)n1 (10 µM),0.0753,98% (inactive)
O[C@H]1[C@H](O)[C@@H](O)CN2CC[C@H](O)[C@H]12 [castanospermine] (10 µM),-0.18,112% (inactive)
CCC(NC(C)C)C(O)c1ccc(O)c2[nH]c(=O)ccc12 (stereo not given) [procaterol] (10 µM),0.142,88% (inactive)
CC(CNC(=O)c1cccnc1)NC(=O)c1cccnc1 (stereo not given) [nicaraven] (10 µM),-0.02,114% (inactive)
O=C(/C=C/c1cccc(S(=O)(=O)Nc2ccccc2)c1)NO [belinostat] (10 µM),0.0182,97.5% (inactive)
COc1cc(N2CCN(C(C)=O)CC2)ccc1Nc1ncc(Cl)c(Nc2ccc(N3CCN(C(C)=O)CC3)cc2OC)n1 (10 µM),0.0828,114% (inactive)
NC(=O)c1cccc(N)c1 [3-amino-benzamide] (10 µM),-0.037,102% (inactive)
CC(O)Cn1cnc2c1c(=O)n(C)c(=O)n2C (stereo not given) [Proxyphylline] (10 µM),0.074,97% (inactive)
CN1C/C=C/CCOc2cccc(c2)-c2ccnc(n2)Nc2cccc(c2)C1 (10 µM),-0.0856,104% (inactive)
COc1cc2c(cc1OC)[C@@]13CCN4CC5=CCO[C@H]6CC(=O)N2[C@H]1[C@H]6[C@H]5C[C@H]43 [brucine] (10 µM),0.0385,105% (inactive)
C[C@H](Oc1ccc(S(C)(=O)=O)cc1C(=O)N1CCN(c2ncc(C(F)(F)F)cc2F)CC1)C(F)(F)F [bitopertin] (10 µM),0.119,108% (inactive)
